Sampled rows, rich in hits. Any-hit rate of the full collection: about 4.7%.
SUMO HTRF inh = SUMOylation inhibition; P63279; HTRF SUMOylation assay, SAE1/SAE2 + UBC9, in vitro; inhibition, % at 35 µM; 0.36% of 290,000 active; in the data active = inhibition above about 50%, passing the limit was not always enough
MLLE-PAM2 inh = inhibitors of microRNA-mediated deadenylation, human PABP1 MLLE binding; P11940; GST-MLLE / FITC-PAM2 fluorescence polarization; inhibition, % at 20 µM; 0.36% of 360,000 active; AID 588489; in the data active = inhibition above about 35%, passing the limit was not always enough;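 also: plate controls were DMSO wells with GST-MLLE for no effect and wells lacking GST-MLLE protein for full effect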
PABP polyA inh = PABP-poly(A) binding inhibition | P11940 | PABP-poly(A) RNA binding, fluorescence polarization | inhibition, % at 35 µM | 1% of 290,000 active | AID 2014;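 also: calls also rest on retests at 20 µM and on dose response follow-up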
eIF4H FP inh = inhibitors of RNA binding by human eIF4H; 0.94% of 290,000 active; Q15056; inhibition, % at 35 µM; eIF4H fluorescence polarization binding assay;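 also: calls also rest on retests at 20 µM and on dose response follow-up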
Efflux pump mplx = inhibitors of Candida antifungal efflux pumps expressed in yeast | S. cerevisiae Candida pump triplex, Nile Red efflux | 0.44% of 330,000 active | inhibition, % at 10 µM;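 active = plate passing quality check with inhibition over a set limit, or well fluorescence over plate mean plus 4 SD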;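 also: Nile Red retained in pooled yeast measured as flow cytometry median fluorescence; 0% = buffer negative control and 100% = Enniatin B positive control; higher means more Nile Red kept so more efflux inhibition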
ALR H2O2 inh = inhibitors of human sulfhydryl oxidase ALR | AID 485317 | P55789 | 3.8% of 290,000 active | purified ALR, DTT oxidation, H2O2 HRP-luminol luminescence | inhibition, % (concentration not given with the values);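 active = mean replicate inhibition above about 79%, with every replicate also reaching it, limit read from the data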
Target sequence (P55789 whole entry, looked up): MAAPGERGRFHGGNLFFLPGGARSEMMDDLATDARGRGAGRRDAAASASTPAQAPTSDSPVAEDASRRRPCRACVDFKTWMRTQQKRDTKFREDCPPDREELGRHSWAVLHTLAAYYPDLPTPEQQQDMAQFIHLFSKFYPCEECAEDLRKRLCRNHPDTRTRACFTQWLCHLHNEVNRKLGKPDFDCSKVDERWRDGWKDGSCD
* marks the source's active call; other numbers are inactive results; i = inactive; ? = inconclusive; / = no result shown; + = active, no number. Unless noted, no rule for the calls is given here.

SMILES | SUMO HTRF inh | MLLE-PAM2 inh | PABP polyA inh | eIF4H FP inh | Efflux pump mplx | ALR H2O2 inh
Cc1ccc(S(=O)(=O)C(C#N)c2nc3ccccc3nc2N2CCN(C)CC2)cc1 (stereo not given) | 38 | 12 | 8 | ? | 0 | 5
COC(=O)C1=C(C)N(c2ccc(C)c(C)c2)/C(=C/c2ccco2)C1=O | -8 | -23 | 54 | 18* | 0 | -12
CCCCC(=O)Nc1ccc(NC(=S)NC(=O)CC(C)C)cc1OC | 15 | 16 | 75* | + | 0 | -4
C#CCOc1ccc(/C=C2/C(=O)NN(c3ccc(F)cc3)C2=O)cc1OC | -6 | 18 | 3 | -5 | 0 | 98*
CSc1ncccc1C(=O)NCCc1ccc(S(N)(=O)=O)cc1 | -2 | -5 | 9 | -2 | 0 | -6
OC[C@@H](O)[C@H](O)C(/C=N/Nc1ccccc1)=N\Nc1ccccc1 | 23 | 18 | -9 | -7 | 0 | 99*
Cc1oc(-c2ccccc2F)nc1CS(=O)CC(=O)NC1CCCC1 (stereo not given) | -6 | 24 | -5 | -2 | 0 | 99*
CCOC(=O)C1CCN(c2c(NCCCN(CC)c3ccccc3)c(=O)c2=O)CC1 | -14 | -5 | 6 | 5 | 0 | 90*
C=CCn1c(=O)c2c(nc3n2CCCN3CCc2ccc(OC)c(OC)c2)n(C)c1=O | 7 | 4 | 4 | 3 | 0 | -24
O=S(=O)(c1ccc(Cl)c(NC(=S)Nc2ccccc2N2CCOCC2)c1)N1CCOCC1 | 10 | 21 | -1 | -2 | 0 | 98*
Cc1ccc2nc3c(c(N)c2c1)CCN3c1ccccc1 | 1 | -8 | 47 | 51* | 0 | ?
CCN(CC)C(=O)c1cn(-c2cccc(OC)c2)c(=O)c2ccccc12 | 14 | 11 | 3 | 2 | 0 | -2
CC(OC(=O)[C@@H](NC(=O)OCc1ccccc1)C(C)C)C(=O)Nc1ccc(N2CCOCC2)cc1 (stereo not given in full) | / | -6 | / | / | / | /
CSCCCNC(=S)Nc1ccc(N2CCOCC2)cc1N1CCOCC1 | 9 | -31 | -1 | -7 | 0 | 96*
Cn1c(-c2cccc([N+](=O)[O-])c2)cnc1NCc1ccc(C#N)cc1 | 11 | 12 | 5 | -3 | 0 | 99*
CCCCN(C)CCCNC(=O)c1cccc(N2CCCC2=O)c1 | -1 | 10 | 12 | -1 | 0 | -4
Cc1cc(=O)n(C)c(=O)n1CCCCCN1CCCC1 | -8 | 6 | 0 | 7 | 0 | 100*
O=C1c2ccccc2S(=O)(=O)c2cc(C(=O)N3CCN(C(=O)c4ccccc4)CC3)ccc21 | / | -5 | / | / | 0 | -1
CC[C@@H]1[C@H]2CCCC(=O)N3CC[C@@H](C[C@@H]1Nc1ccccc1)[C@@H]23 | 18 | -2 | -6 | -1 | 0 | 99*
CC(C)CC(=O)NC(NC(=S)Nc1sc2c(c1C#N)CCCC2)C(Cl)(Cl)Cl (stereo not given) | 19 | -19 | -7 | 1 | 0 | 11
CCOC(=O)N1CCC(NC(=O)CSCc2nc(-c3ccc(OC)cc3)oc2C)CC1 | 2 | 11 | -8 | -21 | 0 | 86*
C=CCOC(=O)c1cc(-c2ccc(/C=C3\C(=O)NC(=O)C(C#N)=C3C)o2)ccc1Cl | 38 | -13 | 51* | 71* | / | /
Cc1[nH]c2ccccc2c1-c1nc2ccccc2[nH]1 | -11 | 7 | 0 | -6 | 0 | 89*
COc1ccc(Cc2nnc(NC(=O)C3CCCO3)s2)cc1OC (stereo not given) | 7 | 45* | 0 | -7 | 0 | -1
CC(=O)Nc1cccc(N=NN2CCOCC2)c1 | 10 | 13 | 1 | 1 | 0 | 7
SMILES | SUMO HTRF inh | MLLE-PAM2 inh | PABP polyA inh | eIF4H FP inh | Efflux pump mplx | ALR H2O2 inh
Cc1c(O)c(CN2CCCC2)cc2c3c(c(=O)oc12)CCC3 | 42 | -17 | 35 | 17 | 0 | /
COc1ccc(CN(C(=O)c2cccc(OC)c2)C2CCS(=O)(=O)C2)cc1 (stereo not given) | 8 | -8 | 7 | 1 | 0 | -7
O=C(Nc1ccc(N2CCOCC2)cc1)Nc1ccc2nsnc2c1 | 9 | -3 | 0 | -9 | 0 | 86*
COc1cc2[nH]c(=S)n(NC(=O)c3ccccc3)c(=O)c2cc1OC | 11 | 36* | 5 | 2 | 0 | /
CCCOc1ccc(N)cc1N | 43 | 11 | 102* | 79* | 0 | /
O=C(c1ccccc1)C1CN(c2ccccc2)CC1c1ccc(Cl)cc1 (stereo not given) | -1 | 12 | -8 | 11 | 0 | -4
COc1cccc2cc(C(=O)C3=C(O)C(=O)N(c4cc(C)on4)C3c3cccs3)oc12 (stereo not given) | 9 | -18 | 21 | 12 | 0 | 98*
CC(=O)N=C1SC2CS(=O)(=O)CC2N1c1ccc(-c2nc3ccc(C)cc3s2)cc1 (stereo not given) | 21 | / | 14 | 4 | 1 | /
C[C@@H]1CN([C@H](C)CO)C(=O)c2c(c3ccccc3n2C)-c2ccccc2CO[C@H]1CN(C)C(=O)NC1CCCCC1 | / | 3 | / | / | / | /
COc1cc(C(=O)N[C@@H](Cc2c[nH]c3ccccc23)C(=O)O)cc(OC)c1OC | 12 | -2 | 2 | -18 | 0 | /

Source: PubChem BioAssay
